Test [1] can be described thus: qHTS RealTime-Glo MT Cell Viability Assay in HepG2 cells - 40 hour (AID 1224870). Note: nearly all actives have a fitted effect of over 50% in size. An outline of the steps:
(§1)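 Real-time viability: cells seeded at 600 per well together with NanoLuc and cell-permeant prosubstrate, compounds added after 5 h incubation. Luminescence tracked at 0, 8, 16, 24, 32 and 40 h of exposure.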

Test [2] in a line: A CellTox Green Cytotoxicity Assay to monitor cytotoxicity in HEK293 cells - 40 hour (AID 1224871). Note: nearly all actives have a fitted effect of over 45% in size. An outline of the steps: (§2)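 Fluorescence from a DNA-binding dye excluded by viable cells was measured repeatedly in the same HEK293 wells (600 cells/well) during continuous compound exposure at 37 C. Each assay gives one read point: 0, 8, 16, 24, 32 or 40 h.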
Test [3] in a line: qHTS RealTime-Glo MT Cell Viability Assay in HEK293 cells - 16 hour (AID 1224872). Note: top concentration of the series differs between compounds; nearly all actives have a fitted effect of over 50% in size. The method in brief: (§3)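 Quantitative high-throughput screen of the Tox21 10K library in HEK293: cells and RealTime-Glo reagents plated together, compound added at 5 h, luminescence monitored through 40 h at 37 C.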
(Quantitative high-throughput screening tests each substance at several concentrations.)

Test [4] is described as follows: qHTS RealTime-Glo MT Cell Viability Assay in HepG2 cells - 8 hour (AID 1224873). Note: nearly all actives have a fitted effect of over 55% in size. The method in brief:
as §1

Test [5] in a line: qHTS RealTime-Glo MT Cell Viability Assay in HEK293 cells - 40 hour (AID 1224874). Note: nearly all actives have a fitted effect of over 50% in size. As to conditions: RealTime-Glo luminescence; max response: hits give low values. The method in brief:
(§4)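 Luminescence, which tracks viable cell number through reduction of the prosubstrate to a NanoLuc substrate, was read over continuous 37 C culture. Cells (600/well) were premixed with reagent and rested 5 h before 23 nL of compound in DMSO was pinned.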

Test [6] in a line: A CellTox Green Cytotoxicity Assay to monitor cytotoxicity in HEK293 cells - 24 hour (AID 1224875). Note: series mostly up to about 77 µM; nearly all actives have a fitted effect of over 45% in size. An outline of the steps:
as §2

A short description of test [7]: A CellTox Green Cytotoxicity Assay to monitor cytotoxicity in HepG2 cells - 16 hour (AID 1224876). Note: nearly all actives have a fitted effect of over 45% in size. The method in brief:
(§5)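 Real-time cytotoxicity: fluorescence of a cell-impermeant cyanine dye binding DNA of dead HepG2 cells, measured repeatedly (0–40 h) during compound exposure at 37 C. Cells seeded 600/well with reagent, dosed after 5 h.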

Test [8] in a line: A CellTox Green Cytotoxicity Assay to monitor cytotoxicity in HepG2 cells - 24 hour (AID 1224878). Note: nearly all actives have a fitted effect of over 45% in size. An outline of the steps: as §5
A short description of test [9]: A CellTox Green Cytotoxicity Assay to monitor cytotoxicity in HepG2 cells - 40 hour (AID 1224879). Note: nearly all actives have a fitted effect of over 40% in size. The method in brief: as §5
Test [10] in a line: qHTS RealTime-Glo MT Cell Viability Assay in HEK293 cells - 0 hour (AID 1224880). The method in brief: as §4
Test [11] in a line: A CellTox Green Cytotoxicity Assay to monitor cytotoxicity in HEK293 cells - 32 hour (AID 1224881). Note: nearly all actives have a fitted effect of over 40% in size. The method in brief: as §2
Test [12] is described as follows: A CellTox Green Cytotoxicity Assay to monitor cytotoxicity in HepG2 cells - 0 hour (AID 1224882). Note: nearly all actives have a fitted effect of over 35% in size. The method in brief:
as §5

The nature of test [13]: A CellTox Green Cytotoxicity Assay to monitor cytotoxicity in HEK293 cells - 8 hour (AID 1224884). Note: nearly all actives have a fitted effect of over 35% in size. The method in brief: as §2
Test [14] in a line: qHTS RealTime-Glo MT Cell Viability Assay in HEK293 cells - 24 hour (AID 1224886). Note: top concentration of the series differs between compounds; nearly all actives have a fitted effect of over 50% in size. An outline of the steps:
as §3

Test [15] can be described thus: qHTS RealTime-Glo MT Cell Viability Assay in HEK293 cells - 8 hour (AID 1224887). The method in brief: as §4
A short description of test [16]: A CellTox Green Cytotoxicity Assay to monitor cytotoxicity in HEK293 cells - 16 hour (AID 1224888). Note: nearly all actives have a fitted effect of over 35% in size. The method in brief: as §2
A short description of test [17]: qHTS RealTime-Glo MT Cell Viability Assay in HepG2 cells - 0 hour (AID 1224889). Note: nearly all actives have a fitted effect of over 50% in size. Note: potency is the fitted concentration of half-maximal effect. An outline of the steps: (§6)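 Compound treatment began 5 h after plating HepG2 cells (600/well) with NanoLuc luciferase and prosubstrate. Plates stayed at 37 C for 40 h; luminescence was captured at six time points, 0 h through 40 h.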
Test [18] in a line: A CellTox Green Cytotoxicity Assay to monitor cytotoxicity in HepG2 cells - 32 hour (AID 1224883). Note: nearly all actives have a fitted effect of over 50% in size. An outline of the steps:
as §5

Test [19] is described as follows: qHTS RealTime-Glo MT Cell Viability Assay in HepG2 cells - 32 hour (AID 1224877). Note: nearly all actives have a fitted effect of over 55% in size. The method in brief:
as §6

A short description of test [20]: qHTS RealTime-Glo MT Cell Viability Assay in HepG2 cells - 16 hour (AID 1224885). Note: nearly all actives have a fitted effect of over 50% in size. An outline of the steps: as §6

Molecules are shown by their SMILES. A number with no mark means an inactive call. Inconclusive results are not listed. The source made the active and inactive calls. Calls come from the whole dose curve; as a rule, active = well fitted curve in the direction sought with a large enough effect in the repeat runs; inconclusive = weak or mixed curves; inactive = no such curve, though single readings can be large; an effect the other way counts as inactive or inconclusive.
% is set by controls: 0 for no effect and ±100 for the full control effect.

`CC(C)(Cl)[N+](=O)[O-]`: the Potency result in test [1], in [2], in [3], in test [4], in test [6] and in test [7] was “inactive” throughout. In addition, the Potency entry in test [8], in test [9], in [10], in test [11], in test [12] and in [13] was “inactive” throughout. Besides, the Potency result in test [14], in test [15] and in test [16] was “inactive” in each case. In test [5], the max response is 2.49%. Further, the Potency in [17] is 6.19 µM (active).
On to `CC1Sc2c(C(=O)O)c(=O)c3cc(F)c(N4CCNCC4)cc3n21` (centres undefined), for which the Potency result in test [1], in test [2], in test [3], in [4], in [6] and in test [7] was “inactive” in each case. The Potency result in test [8], in test [9], in test [10], in [11], in [12] and in [18] was “inactive” throughout. Further, the Potency result in [13], in [14], in test [15], in test [16] and in test [17] was “inactive” in each case. Further, in [5], the max response is 1.01%.
Take `Sc1ccccc1Cl`: the Potency entry in test [1], in test [2], in [3], in [4], in test [6] and in [19] was “inactive” each time. Also, the Potency entry in test [9], in test [10], in test [11], in test [13], in test [14] and in test [15] was “inactive” in each case. The Potency entry in test [16] and in [17] was “inactive” each time. Further, the max response in [5] is -1.55%.
As for `NCC(CC(=O)O)c1ccc(Cl)cc1` (centres undefined), the activity change, negative = cytotoxic in test [1] was -1.34% [at 0.29 µM]; in test [19] it was -0.345% [at 0.29 µM]; in test [20], -0.45% [at 0.29 µM]. The cytotoxicity increase in test [2] is -18.6% [at 0.29 µM]; in test [7], -3.17% [at 0.29 µM]; in test [9], -9.33% [at 0.29 µM]; in [11], -17.2% [at 0.29 µM]; in [13], -12.5% [at 0.29 µM]. The activity change, negative = cytotoxicity in test [3] is 0.531% [at 0.29 µM]; in [10], -1.28% [at 0.29 µM]; in test [14], 4.3% [at 0.29 µM]; in [15], 1.53% [at 0.29 µM]; in [17], -4.46% [at 0.29 µM]. Also, in test [4], the viability change, negative = cytotoxic was 0.906% [at 0.29 µM]. For the same compound, in [5], the max response was 8.41%. Further, the activity change in [6] is -19.1% [at 0.29 µM, hits give high values]; in test [16], -9.31% [at 0.29 µM, hits give high values]. The cytotoxicity in [8] was -3.56% [at 0.29 µM]; in test [12] it was 0.813% [at 0.29 µM].
In the case of `NNC(=O)c1cccnc1`, the Potency entry in [1], in [2], in test [3], in test [4], in test [6] and in test [7] was “inactive” each time. Further, the Potency result in [8], in test [9], in test [10], in [11], in test [12] and in test [18] was “inactive” each time. The Potency result in test [13], in [20], in test [14], in test [15], in [16] and in [17] was “inactive” throughout. Moreover, the max response in test [5] was 12.4%.
Regarding `COCC(C)N(C(=O)CCl)c1c(C)csc1C` (centres undefined), the Potency result in test [1], in [2], in test [3], in [4], in test [6] and in [7] was “inactive” throughout. The Potency result in [19], in test [8], in [10], in test [11], in [12] and in test [13] was “inactive” in each case. For the same compound, the Potency entry in [20], in test [14], in [15] and in [16] was “inactive” in each case. For the same compound, the max response in test [5] was 17.2%.
In the case of `ClCCCCBr`, the Potency entry in [1], in [2], in test [3], in test [4], in [6] and in [7] was “inactive” in each case. Also, the Potency result in [19], in test [8], in test [9], in [10], in [11] and in [12] was “inactive” throughout. In addition, the Potency entry in test [13], in test [14], in test [15], in test [16] and in [17] was “inactive” in each case. For the same compound, in test [5], the max response was -9.07%.
Consider `CNC(C)Cc1ccccc1OC` (centres undefined), for which the Potency result in test [1], in test [2], in test [3], in test [4], in test [6] and in [19] was “inactive” in each case. Further, the Potency result in [8], in test [9], in [10], in test [11], in [12] and in [18] was “inactive” in each case. For the same compound, the Potency entry in [20], in [14], in test [15], in [16] and in test [17] was “inactive” each time. Also, the max response in test [5] was 1.99%.
Take `c1ccoc1`: the Potency result in [1], in test [2], in [3], in [4], in test [6] and in test [7] was “inactive” in each case. For the same compound, the Potency entry in [8], in [9], in test [10], in test [11], in test [12] and in [18] was “inactive” throughout. For the same compound, the Potency entry in test [13], in test [14], in test [15], in test [16] and in test [17] was “inactive” each time. Further, the max response in test [5] is -1.82%.
